Test results reported in PubChem BioAssay (NCATS).
Where “and” joins values, the source holds several entries; their conditions need not be identical. Equal values may be shown once. Records with an inconclusive call do not appear. Values without a mark were called inactive. Calls of active or inactive are those of the source. Calls come from the whole dose curve; as a rule, active = well fitted inhibition curve with a large enough effect; inconclusive = small, poorly fitted or top-dose-only effect; inactive = flat fitted curve, though single readings scatter.
% is set by controls: 0 for no effect and ±100 for the full control effect; potency is the fitted concentration of half-maximal effect.

These compounds were tested on KB-3-1 (assay: Cytotoxic Profiling of Annotated Libraries Using Quantitative High-Throughput Screening (AID 1296008; note: nearly all actives have a fitted effect of over 60% in size)). Conditions: Five cell lines viability, CellTiter-Glo ATP luminescence, 48-72 h; max response: stronger effect = lower value.
Text: Cell-based phenotypic screening is a commonly used approach to discover biological pathways, novel drug targets, chemical probes and high-quality hit-to-lead molecules. Many hits identified from high-throughput screening campaign are ruled out through a series of follow-up potency, selectivity/specificity, and cytotoxicity assays. Prioritization of molecules with little or no cytotoxicity for a more in-depth downstream evaluation influence the future direction of projects, so cytotoxicity profiling of the screening libraries at early stage is essential for increasing the likelihood of candidate success. […] For the annotated library, we also examined the primary targets and mechanistic pathways regularly associated with cell death. To our knowledge, this is the first study to use high-throughput screening to profile large libraries for cytotoxicity assessment in both normal and cancer cell lines. In summary, the results generated here constitutes a valuable resource for the scientific community and provides insight on identifying cytotoxic compounds with particular mechanisms of action, and prioritizing compounds with suitable cytotoxicity profile for further evaluation.
A pintool (Kalypsys) was used to transfer 23 nL of compound solution to the 1536-well assay plates. After 48 or 72 hr incubation at 37 degree Celsius, 5% CO2 and 95% humidity, 2.5 uL of CellTiter-Glo (Promega) was dispensed into each well using a dispenser (Aspect Automation, St. Paul, MN) with solenoid valves (Lee Valves, Westbrook CT). Plates were left at room temperature for 10 min before imaging the ATP-coupled luminescence using a ViewLux microplate imager (PerkinElmer, Waltham, MA).
For `O=C1c2ccccc2C(=O)C1c1ccc(Cl)cc1`, the max response was -7.12%. `CCN(CC)CCOC(=O)c1cccnc1` showed a max response of 21.6%. `CC1(C)[C@H]2CC[C@]1(C)[C@H](O)C2` showed a max response of -0.648%. Compound `CN1CCc2c(c3ccccc3n2Cc2ccccc2)C1` has a max response of 8.09%. With `CC[C@@H](C)[C@H](N)C(=O)O` the max response was -7.63%. With `Cc1cccc(C)c1Nc1ncccc1C(=O)O` the max response was -0.608%. `CC(=C\c1ccccc1)/C=C1/SC(=S)N(CC(=O)O)C1=O` gave a max response of 3.64%. With `NC(=S)N=Nc1ccc(NN=C(N)N)cc1` the max response was -12.2%. `O=C(O)c1ccc(NC(=O)[C@H](Cc2ccc(O)cc2)NC(=O)c2ccccc2)cc1` was tested, and the max response was 7.82%. `CC(C)(C)NCC(O)CSc1nc(-c2ccc(C(N)=O)s2)cs1` (stereo not given) showed a max response of 15.3%. Compound `Cc1ncc(COP(=O)(O)O)c(CN)c1O` has a max response of -6.16%. For `CC1=CCC2CC1C2(C)C` (stereo not given), the max response was 16.6%. `CN1CCCC(CN2c3ccccc3Sc3ccccc32)C1` (stereo not given) was tested, and the max response was -10.2%. For `CCCOc1cc(N)ccc1C(=O)OCCN(CC)CC`, the max response was -11.4%. Compound `C=CC(=O)O` has a max response of -9.21%. Work on `C[S+](C)CCC(N)C(=O)O` (stereo not given) yielded a max response of 3.56%. `CC1CC(O)CC(C)(C)C1` (stereo not given) showed a max response of 4.01%. In the case of `CC/C(=C(/CC)c1ccc(OP(=O)(O)O)cc1)c1ccc(OP(=O)(O)O)cc1`, the max response is reported as -7.92%. For `O=C(O)/C=C/c1ccccc1`, the max response was 5.56%. With `O=[N+]([O-])c1c(Cl)cccc1-c1c[nH]cc1Cl` the max response was 2.84%. With `O=C(CCCN1CCC(C(=O)c2ccc(F)cc2)CC1)c1ccc(F)cc1` the max response was 33.7%. In the case of `CC(C)c1ncc([N+](=O)[O-])n1C`, the max response is reported as -7.8%. `CC(=O)N[C@@H](C=O)[C@@H](O)[C@H](O)[C@H](O)CO` showed a max response of 2.45%. `C=C[C@]1(C)C[C@@H](OC(=O)CSCCN(CC)CC)[C@]2(C)[C@H](C)CC[C@]3(CCC(=O)[C@H]32)[C@@H](C)[C@@H]1O` was tested, and the max response was -8.95%. `CCOC(=O)c1c[nH]c2cc(OCC(C)C)c(OCC(C)C)cc2c1=O` gave a max response of 5.44%. Work on `CCOC(C)OCC` yielded a max response of -6.86%. Compound `CC(=O)Nc1c(I)c(C(=O)N[C@H]2C(O)O[C@H](CO)[C@@H](O)[C@@H]2O)c(I)c(N(C)C(C)=O)c1I` (stereo not given in full) has a max response of -7.33%. `CSc1nc2cc(Oc3cccc(Cl)c3Cl)c(Cl)cc2[nH]1` gave a max response of -1.84%. For `CS(=O)(=O)OCC(O)C(O)COS(C)(=O)=O` (stereo not given), the max response was -18.1%. With `CC(=O)[C@H]1CC[C@H]2[C@@H]3C=CC4=CC(=O)CC[C@@]4(C)[C@H]3CC[C@]12C` the max response was -2.63%. `CN1CCC(OC(=O)C(Oc2ccc(Cl)cc2)Oc2ccc(Cl)cc2)CC1` showed a max response of -2.63%. Work on `CCc1ccc(S(=O)(=O)O)cc1` yielded a max response of 6.98%. `Oc1cc(O)cc(O)c1` was tested, and the max response was 3%. With `CN=C1C=CC(=C(c2ccc(N(C)C)cc2)c2ccc(N(C)C)cc2)C=C1` the Potency was 7.31 µM (active). Work on `CO/N=C(\C(=O)N[C@@H]1C(=O)N2C(C(=O)[O-])=C(C[n+]3ccc(N)n3CCO)CS[C@H]12)c1csc(N)n1` yielded a max response of 5.24%. Work on `O=C(c1cc2ccccc2o1)N1CCN(Cc2ccccc2)CC1` yielded a max response of -3.18%. `CO[C@H]1C[C@H](O[C@H]2[C@H](C)[C@@H](O[C@@H]3O[C@H](C)C[C@H](N(C)C)[C@H]3O)[C@@H](C)C[C@]3(CO3)C(=O)[C@H](C)[C@@H](O)[C@@H](C)[C@@H](C)OC(=O)[C@@H]2C)O[C@@H](C)[C@@H]1O` showed a max response of 3.86%. `FC(F)(F)COCC(F)(F)F` was tested, and the max response was -9.66%. Compound `CCCCC[C@H](O)/C=C/[C@@H]1[C@H]2C/C(=C/CCCC(=O)O)O[C@H]2C[C@H]1O` has a max response of 11.9%. For `NC(=O)CC[C@@H]1NC(=O)[C@H](Cc2ccccc2)NC(=O)[C@H](Cc2ccc(O)cc2)NC(=O)[C@@H](N)CSSC[C@@H](C(=O)N2CCC[C@H]2C(=O)N[C@@H](CCCN=C(N)N)C(=O)NCC(N)=O)NC(=O)[C@H](CC(N)=O)NC1=O`, the max response was 22.3% and -14.9%.
